The results in this text go back to the supplement of paper PMC4840960.

± gives the standard deviation of the averaged measurements.

Experiment [1] concerns E18 rat cortical neuron-glia co-culture. Nature of the experiment: fiber score / MBP score (myelination specific beyond OL differentiation) (ratio); higher = more myelination-specific MBP alignment. The conditions noted are these: treatment time: 8 days (DIV5-DIV13). Put shortly: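 Fiber score divided by MBP score is the read-out; fiber score is continuous MBP fiber length per Olig2+ nucleus, and MBP score is thresholded MBP area × intensity per Olig2+ nucleus. Primary E18 rat cortical co-cultures were dissociated with papain and seeded at 20,000 cells/well on poly-d-lysine/laminin 96-well plates. Library compounds at 1 or 5 µM were given in myelination medium from DIV5 to DIV13, after which cells were fixed in 4 % paraformaldehyde, immunostained for MBP and Olig2 with DAPI, and imaged in four 10X fields per well in duplicate wells.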

For experiment [2] the test system is unchanged. The experiment can be described thus: myelination (MBP fiber length per Olig2+ nucleus), % of 1 µM DAPT response (DMSO = 0) (% of DAPT); higher = more myelination, active = 50 or more. The following applies: treatment time: 8 days (DIV5-DIV13). The method in brief:
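Four 10X fields in each of duplicate wells were analysed after cultures were fixed in 4 % paraformaldehyde and immunostained for MBP and Olig2, with DAPI as the nuclear counterstain. The cultures were papain-dissociated primary E18 rat cortical co-cultures at 20,000 cells/well on poly-d-lysine/laminin 96-well plates, dosed with library compounds at 1 or 5 µM in myelination medium from DIV5 to DIV13. The myelination readout was continuous straight MBP fiber length per Olig2+ nucleus, with 0.1 % DMSO set to 0 and a 1 µM positive control set to 100.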

Turning to `C#C[C@]1(O)CC[C@H]2[C@@H]3CCC4=CC(=O)CC[C@@H]4[C@H]3CC[C@@]21CC` [Levonorgestrel], the “fiber score / MBP score” value stood at 0.998 in experiment [1] (1 µM) and 1.12 in experiment [1] (5 µM). The myelination was -13.4 (inactive) in experiment [2] (1 µM) and 0.485 (inactive) in experiment [2] (5 µM).

As for `CCCN[C@H]1CCc2nc(N)sc2C1` [Pramipexole], the “fiber score / MBP score” value came to 0.851 ± 0.02 in experiment [1] (1 µM) and 0.903 ± 0.21 in experiment [1] (5 µM). Moreover, the myelination in experiment [2] (1 µM) was -6.49 (inactive); in experiment [2] (5 µM), -14.4 (inactive).

For `C[C@]12C=CC(=O)C=C1CC[C@@H]1[C@@H]2C(=O)C[C@@]2(C)[C@H]1CC[C@]2(O)C(=O)CO` [Prednisone], the “fiber score / MBP score” value in experiment [1] (1 µM) amounted to 0.839; in experiment [1] (5 µM), 0.736. The myelination was -13.2 (inactive) in experiment [2] (1 µM) and -10.1 (inactive) in experiment [2] (5 µM).

As for `OCCN(CCO)c1nc(N2CCCCC2)c2nc(N(CCO)CCO)nc(N3CCCCC3)c2n1` [Dipyridamole], the “fiber score / MBP score” value in experiment [1] (1 µM) came out at 1.01; in experiment [1] (5 µM), 0.523. Also, the results for the myelination in experiment [2] (1 µM) and in experiment [2] (5 µM) were 3.14 (inactive) and -17.3 (inactive), respectively.

Take `O=C1CCC(N2C(=O)c3ccccc3C2=O)C(=O)N1` (stereo not given) [Thalidomide]: the figures for the “fiber score / MBP score” value in experiment [1] (1 µM) and in experiment [1] (5 µM) were 1.07 and 1.14, respectively. The myelination in experiment [2] (1 µM) is 1.07 (inactive); in experiment [2] (5 µM), 4.71 (inactive).

As for `NC1CCN(c2cccc(Cl)n2)CC1`, the “fiber score / MBP score” value in experiment [1] (1 µM) was determined as 1.09; in experiment [1] (5 µM) it was 0.551. The myelination in experiment [2] (1 µM) is 4.32 (inactive); in experiment [2] (5 µM), -35 (inactive).

Regarding `CC[C@H](C)C(=O)O[C@H]1C[C@H](O)C=C2C=C[C@H](C)[C@H](CC[C@@H](O)C[C@@H](O)CC(=O)O)[C@H]21` [Pravastatin], the figures for the “fiber score / MBP score” value in experiment [1] (1 µM) and in experiment [1] (5 µM) were 0.899 and 0.809, respectively. The results for the myelination in experiment [2] (1 µM) and in experiment [2] (5 µM) were 2.73 (inactive) and -17.4 (inactive), respectively.

With `COc1cc2nc(N3CCN(C(=O)C4CCCO4)CC3)nc(N)c2cc1OC` (stereo not given) [Terazosin], the “fiber score / MBP score” value in experiment [1] (1 µM) is 1.2 ± 0.17; in experiment [1] (5 µM), 1.08 ± 0.41. Moreover, the myelination in experiment [2] (1 µM) was 11.7 (inactive); in experiment [2] (5 µM) it was 2.09 (inactive).

Take `CO[C@H]1/C=C/O[C@@]2(C)Oc3c(C)c(O)c4c(O)c(c(/C=N/N5CCN(C)CC5)c(O)c4c3C2=O)NC(=O)/C(C)=C\C=C\[C@H](C)[C@H](O)[C@@H](C)[C@@H](O)[C@@H](C)[C@H](OC(C)=O)[C@@H]1C` [Rifampicin]: the “fiber score / MBP score” value in experiment [1] (1 µM) turned out to be 0.964; in experiment [1] (5 µM) it was 0.704. The myelination in experiment [2] (1 µM) is 12.6 (inactive); in experiment [2] (5 µM) it was -2.96 (inactive).

Turning to `NC[C@H]1CC[C@H](C(=O)Oc2ccc(CCC(=O)O)cc2)CC1` [Cetraxate], the “fiber score / MBP score” value was 1.07 in experiment [1] (1 µM) and 0.791 in experiment [1] (5 µM). Besides, the myelination is 4.64 (inactive) in experiment [2] (1 µM) and -18.2 (inactive) in experiment [2] (5 µM).

Take `CCC[C@@H]1C[C@@H](C(=O)N[C@@H]([C@H]2O[C@H](SC)[C@H](O)[C@@H](O)[C@H]2O)[C@@H](C)O)N(C)C1` [Lincomycin]: the “fiber score / MBP score” value in experiment [1] (1 µM) amounted to 0.754; in experiment [1] (5 µM) it was 0.914. Besides, the myelination in experiment [2] (1 µM) was -22.9 (inactive); in experiment [2] (5 µM), 7.24 (inactive).

Regarding `CCOC(=O)CCC(=O)O[C@H]1[C@H](O[C@@H]2[C@@H](C)[C@H](O[C@H]3C[C@@](C)(OC)[C@@H](O)[C@H](C)O3)[C@@H](C)C(=O)O[C@H](CC)[C@@](C)(O)[C@H](O)[C@@H](C)C(=O)[C@H](C)C[C@@]2(C)O)O[C@H](C)C[C@@H]1N(C)C` [Erythromycin Ethylsuccinate], the entries for the “fiber score / MBP score” value in experiment [1] (1 µM) and in experiment [1] (5 µM) were 0.639 and 0.642, respectively. Also, the myelination in experiment [2] (1 µM) was -18 (inactive); in experiment [2] (5 µM), -16.3 (inactive).

Regarding `COc1cc2nc(N3CCN(C(=O)c4ccco4)CC3)nc(N)c2cc1OC` [Prazosin], the “fiber score / MBP score” value amounted to 0.568 in experiment [1] (1 µM) and 1 in experiment [1] (5 µM). Moreover, the myelination in experiment [2] (1 µM) is -38.1 (inactive); in experiment [2] (5 µM) it was 3.87 (inactive).

For the compound `CCCCCCCCCCC[C@@H](C[C@@H]1OC(=O)[C@H]1CCCCCC)OC(=O)[C@H](CC(C)C)NC=O` [Orlistat], the “fiber score / MBP score” value in experiment [1] (1 µM) came to 0.69; in experiment [1] (5 µM) it was 0.913. For the same compound, the myelination in experiment [2] (1 µM) was -34.7 (inactive); in experiment [2] (5 µM) it was 38.7 (inactive).

As for `CC[N+](C)(CC)CCOC(=O)C(O)(c1ccccc1)C1CCCCC1` (stereo not given) [Oxyphenonium], the “fiber score / MBP score” value in experiment [1] (1 µM) was 0.849; in experiment [1] (5 µM) it was 0.703. In addition, the myelination in experiment [2] (1 µM) is -8.21 (inactive); in experiment [2] (5 µM), -6.58 (inactive).

Turning to `CS(=O)(=O)OCCCCOS(C)(=O)=O` [Busulfan], the “fiber score / MBP score” value was 0.646 in experiment [1] (1 µM) and 1.46 in experiment [1] (5 µM). In addition, the myelination in experiment [2] (1 µM) is -6.35 (inactive); in experiment [2] (5 µM) it was 46.7 (inactive).

Regarding `CC1Cc2ccccc2N1NC(=O)c1ccc(Cl)c(S(N)(=O)=O)c1` (stereo not given) [Indapamide], the “fiber score / MBP score” value was determined as 0.911 in experiment [1] (1 µM) and 1.31 in experiment [1] (5 µM). In addition, the myelination in experiment [2] (1 µM) is -4.93 (inactive); in experiment [2] (5 µM), 6.67 (inactive).

Take `CC(CN1c2ccccc2Sc2ccccc21)N(C)C` (stereo not given) [Promethazine]: the “fiber score / MBP score” value was 0.678 in experiment [1] (1 µM) and 0.931 in experiment [1] (5 µM). Besides, the myelination is -18.8 (inactive) in experiment [2] (1 µM) and -4.26 (inactive) in experiment [2] (5 µM).

Turning to `C=C1/C(=C\C=C2/CCC[C@]3(C)[C@@H]([C@H](C)/C=C/[C@@H](O)C4CC4)CC[C@@H]23)C[C@@H](O)C[C@@H]1O` [Calcipotriene], the entries for the “fiber score / MBP score” value in experiment [1] (1 µM) and in experiment [1] (5 µM) were 0.711 and 0.6, respectively. The figures for the myelination in experiment [2] (1 µM) and in experiment [2] (5 µM) were -43.8 (inactive) and -82.7 (inactive), respectively.

As to `CN1CCc2cc(Cl)c(O)cc2C(c2ccccc2)C1` (stereo not given), the “fiber score / MBP score” value in experiment [1] (1 µM) stood at 0.959; in experiment [1] (5 µM) it was 0.975. Further, the myelination is -8.8 (inactive) in experiment [2] (1 µM) and -9.82 (inactive) in experiment [2] (5 µM).

As for `C[C@]12CCC(=O)C=C1CC[C@@H]1[C@@H]2C(=O)C[C@@]2(C)[C@H]1CC[C@]2(O)C(=O)CO` [Cortisone], the “fiber score / MBP score” value is 0.752 in experiment [1] (1 µM) and 0.764 in experiment [1] (5 µM). For the same compound, the results for the myelination in experiment [2] (1 µM) and in experiment [2] (5 µM) were -12.4 (inactive) and -10.5 (inactive), respectively.

Turning to `COc1ccnc(C[S+]([O-])c2nc3cc(OC(F)F)ccc3[nH]2)c1OC` (stereo not given) [Pantoprazole], the results for the “fiber score / MBP score” value in experiment [1] (1 µM) and in experiment [1] (5 µM) were 0.86 and 0.933, respectively. The results for the myelination in experiment [2] (1 µM) and in experiment [2] (5 µM) were -9.58 (inactive) and 1.97 (inactive), respectively.

Turning to `CCOC(=O)[C@H](CCc1ccccc1)N[C@@H](C)C(=O)N1CCC[C@H]1C(=O)O` [Enalapril], the figures for the “fiber score / MBP score” value in experiment [1] (1 µM) and in experiment [1] (5 µM) were 0.732 and 0.734, respectively. Moreover, the myelination was -22.3 (inactive) in experiment [2] (1 µM) and -27.5 (inactive) in experiment [2] (5 µM).

Take `CC(C(=O)O)c1ccc(-c2ccccc2)c(F)c1` (stereo not given) [Flurbiprofen]: the entries for the “fiber score / MBP score” value in experiment [1] (1 µM) and in experiment [1] (5 µM) were 0.667 ± 0.24 and 0.793 ± 0.03, respectively. Besides, the myelination was -16.8 (inactive) in experiment [2] (1 µM) and -13.6 (inactive) in experiment [2] (5 µM).

Take `CN1CCN2c3ncccc3Cc3ccccc3C2C1` (stereo not given) [Mirtazapine]: the “fiber score / MBP score” value was found to be 0.861 in experiment [1] (1 µM) and 1.07 in experiment [1] (5 µM). Further, the myelination in experiment [2] (1 µM) is -13.9 (inactive); in experiment [2] (5 µM), -4.21 (inactive).
